{"source": "PubChem BioAssay", "note": "Active and inactive are the calls of the source. How the calls were made is not given here.", "data": [{"target": "Pantothenate synthetase (Mycobacterium tuberculosis (strain ATCC 25618 / H37Rv)) (UniProt P9WIL5)", "sequence (P9WIL5 whole entry, looked up)": "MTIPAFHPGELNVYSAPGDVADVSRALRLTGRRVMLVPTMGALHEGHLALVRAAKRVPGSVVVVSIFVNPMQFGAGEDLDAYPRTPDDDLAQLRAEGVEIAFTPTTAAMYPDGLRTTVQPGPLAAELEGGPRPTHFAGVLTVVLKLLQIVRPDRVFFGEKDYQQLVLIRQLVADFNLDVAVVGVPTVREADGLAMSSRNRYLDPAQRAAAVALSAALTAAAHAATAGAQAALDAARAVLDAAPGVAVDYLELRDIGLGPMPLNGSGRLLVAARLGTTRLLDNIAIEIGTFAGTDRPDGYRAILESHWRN", "experiment": "Recombinant Mtb pantothenate synthetase (PanC) inhibitors, coupled enzyme, confirmatory (AID 375);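 further: 0% = full reaction with vehicle and 100% = no enzyme background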", "conditions": "coupled enzyme assay; at 10 µM, active compounds read high", "values": [{"smiles": "O=S1(=O)N=C(Nc2nc3c(s2)CCCC3)c2ccccc21", "inhibition": "4% (inactive)"}, {"smiles": "CCOC(=O)CSc1ncnc2c1cnn2-c1ccc(C)cc1", "inhibition": "15% (inactive)"}, {"smiles": "Cn1c(Cc2ccccc2)nnc1SCC(=O)c1ccc(Br)s1", "inhibition": "0% (inactive)"}, {"smiles": "CC1CN=C(N(C(=O)Nc2ccccc2)c2ccc(S(=O)(=O)N3CCOCC3)cc2)S1", "note": "(stereo not drawn)", "inhibition": "0% (inactive)"}, {"smiles": "COc1ccc(-c2nnc(SCC(=O)Nc3cc(C)on3)n2C)cc1OC", "inhibition": "5% (inactive)"}, {"smiles": "Cc1ccccc1-n1c(=O)c2ccccc2n2nnnc12", "inhibition": "0% (inactive)"}, {"smiles": "COc1ccc2nc(CC(C)(C)CC(=O)O)c[n+]([O-])c2c1", "inhibition": "10% (inactive)"}, {"smiles": "Cc1ccc(NC(=O)CSC2=C(C#N)C(c3ccc4c(c3)OCO4)CC(=O)N2)cc1C", "note": "(stereo not drawn)", "inhibition": "0% (inactive)"}, {"smiles": "CCOC(=O)CSc1nnc(-c2ccccc2OC)o1", "inhibition": "0% (inactive)"}, {"smiles": "COC(=O)c1cn(-c2ccccc2)nc1C(=O)OC", "inhibition": "2% (inactive)"}, {"smiles": "Cc1cc(C)c(OCC(=O)Nc2cccc(O)c2)cc1C", "inhibition": "0% (inactive)"}, {"smiles": "COc1ccccc1NS(=O)(=O)c1ccc(OC)c(OC)c1", "inhibition": "8% (inactive)"}, {"smiles": "NC1=NC(c2ccc(Cl)cc2)n2c(nc3ccccc32)N1", "note": "(stereo not drawn)", "inhibition": "0% (inactive)"}, {"smiles": "Nc1nnc(SCC(=O)N2CCN(c3ccccc3)CC2)n1-c1ccccc1", "inhibition": "7% (inactive)"}, {"smiles": "COC(=O)c1ccccc1NC(=O)N1CCCC1", "inhibition": "0% (inactive)"}, {"smiles": "Cc1ncc([N+](=O)[O-])n1CCO", "inhibition": "1% (inactive)"}, {"smiles": "COc1ccc(CCNC(=O)C2CCCN(c3nn4c(=O)cc(C)nc4s3)C2)cc1OC", "note": "(stereo not drawn)", "inhibition": "0% (inactive)"}, {"smiles": "COc1ccc(-c2nnc3sc(C(C)N4C(=O)c5ccccc5C4=O)nn23)cc1", "note": "(stereo not drawn)", "inhibition": "0% (inactive)"}]}]}
